Avidin fluor – compound fluoresces at 488/530 nm on avidin beads. fluorescence (KMESF) at 10 µM. compound fluorescence 488/530 nm, flow cytometry; active compounds read high. AID 1775. hit rate 0.38% among 220,000; in the data active = fluorescence above about 47
RGS4-Gao reg – human RGS4-Galphao interaction regulation. binding response (% of control), % at 10 µM. P09471. hit rate 0.33% among 220,000. AID 1415. Multiplexed bead flow cytometry, RGS4-Galphao binding; actives lie on both sides; in the data active = binding response below about 49% or above about 150%; inactive = in between;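 note: fluorescent Galphao activated with aluminum fluoride binding bead-coupled RGS4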
Target sequence (P09471 whole entry, looked up): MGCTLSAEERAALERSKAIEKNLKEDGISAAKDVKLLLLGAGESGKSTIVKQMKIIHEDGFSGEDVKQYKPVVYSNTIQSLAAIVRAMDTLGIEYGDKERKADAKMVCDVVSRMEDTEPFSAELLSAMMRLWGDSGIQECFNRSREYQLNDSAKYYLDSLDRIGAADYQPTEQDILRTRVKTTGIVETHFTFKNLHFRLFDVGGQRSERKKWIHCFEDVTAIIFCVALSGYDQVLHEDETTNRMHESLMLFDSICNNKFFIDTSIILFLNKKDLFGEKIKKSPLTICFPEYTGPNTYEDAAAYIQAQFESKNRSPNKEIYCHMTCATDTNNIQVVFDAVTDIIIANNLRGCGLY
GSH fluor – GSH bead compound fluorescence profile; GSH beads flow cytometry, compound fluorescence 488/530 nm; active compounds read high; fluorescence (KMESF) at 10 µM; hit rate 0.25% among 190,000; in the data active = fluorescence above about 89;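 note: glutathione beads carrying GST-tagged Bcl family fusion proteins plus one bare bead set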
RGS8-Gao reg – modulates binding of RGS8 to human Galphao. response (percent of control binding), % at 10 µM. multiplexed bead flow cytometry; actives lie on both sides. P09471. hit rate 0.34% among 220,000; in the data active = response below about 60% or above about 140%; inactive = in between;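 note: Galphao activated as the GDP aluminium fluoride complex binding bead-coupled RGS8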
RGS16-Gao HTS – RGS16-Galphao interaction regulator (human) | bead-based flow cytometry RGS16-Galphao binding, fluorescence; actives lie on both sides | binding response (% of control), % at 10 µM | hit rate 0.38% among 220,000 | AID 1441;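 note: Galphao activated by GDP with aluminum fluoride before binding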
RGS7-Gao – regulators of human RGS7-Galphao interaction; P09471; Multiplexed bead flow cytometry, RGS7-Galphao binding; actives lie on both sides; binding response (% of control), % at 10 µM; hit rate 0.35% among 220,000; AID 1439; in the data active = binding response below about 49% or above about 150%; inconclusive = no clear call, values can overlap the other calls; inactive = in between;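 note: fluorescent Galphao held in activated GDP-AlF4 state binding bead-coupled RGS7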
RGS-Gao – RGS4-Galphao interaction regulator (human). shares compounds with RGS16-Gao HTS. multiplexed bead flow cytometry, RGS–Galpha-o binding. RGS4–Galpha-o binding response, % at 10 µM. hit rate 99% among 1,600;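 note: fluorescently labeled Galpha-o bound to GDP with aluminium fluoride binding biotinylated RGS beads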
Biotin-avidin – counter-screen: compounds disrupting biotin binding to avidin beads; 1,700 tested, under 10 active; shares compounds with RGS16-Gao HTS; AID 1783; streptavidin beads, fluorescein-biotin binding, flow cytometry; inhibition, % at 10 µM;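 active = inhibition above 50%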;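 note: median green fluorescence of gated singlet beads compared with DMSO control wells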
RGS8-Gao confirm – confirmation of regulators of human RGS8-Galphao interaction. shares compounds with RGS16-Gao HTS. bead-based flow cytometry RGS8-Galphao binding, fluorescence; actives lie on both sides. binding response (% of control), % at 10 µM. hit rate 3% among 1,700. AID 1836; in the data active = binding response below about 72% or above about 130%; inactive = in between;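 note: Galphao activated as GDP AlF4 complex before binding bead RGS8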
RGS7-Gao single – confirmation of regulators of human RGS7-Galphao interaction. shares compounds with RGS16-Gao HTS. bead-based flow cytometry RGS7-Galphao binding; actives lie on both sides. response (percent of control binding), % at 10 µM. hit rate 7.8% among 1,700. AID 1837; in the data active = response below about 75% or above about 130%; inactive = in between;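 note: fluorescent Galphao activated with GDP and aluminum fluoride binding bead-coupled RGS7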
RGS16-Gao single – RGS16-Galphao interaction regulation, single point confirmation. shares compounds with RGS16-Gao HTS. response (% of control binding), % at 10 µM. bead-based flow cytometry, RGS16-Galphao binding; actives lie on both sides. hit rate 4% among 1,700; in the data active = response below about 74% or above about 130%; inactive = in between;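 note: Galphao activated as the GDP aluminium fluoride complex binding bead-coupled RGS16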
RGS4-Gao single – RGS4-Galphao interaction regulation, single point confirmation; shares compounds with RGS16-Gao HTS; RGS4-Galphao binding, multiplexed bead flow cytometry; actives lie on both sides; binding response (% of control), % at 10 µM; hit rate 4% among 1,700; AID 1840; in the data active = binding response below about 74% or above about 130%; inactive = in between
RGS19-Gao single – RGS19-Galphao interaction regulation, single point confirmation; shares compounds with RGS16-Gao HTS; bead-based flow cytometry RGS19-Galphao binding; actives lie on both sides; response (percent of control binding), % at 10 µM; hit rate 5% among 1,700; in the data active = response below about 50% or above about 160%; inactive = in between
Target sequence (P09471 whole entry, looked up): as above
Target sequence (P49795 whole entry, looked up): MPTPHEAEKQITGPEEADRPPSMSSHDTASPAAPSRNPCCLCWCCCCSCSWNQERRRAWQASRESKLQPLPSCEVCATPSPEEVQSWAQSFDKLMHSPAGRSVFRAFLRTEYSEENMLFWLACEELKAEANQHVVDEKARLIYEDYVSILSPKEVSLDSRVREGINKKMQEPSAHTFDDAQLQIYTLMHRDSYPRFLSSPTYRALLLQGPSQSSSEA
Numbers stand for hits; . = inactive; ? = inconclusive; / = no result given; [ ] = dose if it differs, or a comment. Compounds with a hit are over-represented: about 1.2% of the library has one in this group of screens. Unless noted, the rule behind the calls is not given here.

SMILES	Avidin fluor	RGS4-Gao reg	GSH fluor	RGS8-Gao reg	RGS16-Gao HTS	RGS7-Gao	RGS-Gao	Biotin-avidin	RGS8-Gao confirm	RGS7-Gao single	RGS16-Gao single	RGS4-Gao single	RGS19-Gao single
CCc1ccc(N(CC(=O)Nc2ccccc2C(=O)N2CCOCC2)S(C)(=O)=O)cc1	.	.	.	.	.	.	/	/	/	/	/	/	/
Cc1ccc(Nc2nc(N)nc(CN3CCN(Cc4ccc5c(c4)OCO5)CC3)n2)cc1Cl	.	-9.2	.	.	.	45	/	.	.	.	.	.	.
CCN(CC)c1ccc(N=Cc2ccc([N+](=O)[O-])o2)cc1	.	.	.	.	20	.	69	.	.	.	.	.	.
CC(=O)c1ccc(NC(=O)C(C)N2CCN(C/C=C/c3ccccc3)CC2)cc1 (stereo not given)	.	161.7[activator]	246	.	.	150.8[activator]	/	.	.	.	.	.	.
Cc1cc(C)cc(Nc2cnn(C34CC5CC(CC(CC(=O)O)(C5)C3)C4)c(=O)c2Cl)c1	/	.	.	/	/	/	/	.	.	.	.	.	.
CSc1cccc(NC(=O)Nc2nc3c(C)cccc3s2)c1	.	.	/	.	.	?	/	/	/	/	/	/	/
O=C(O)/C=C/C(=O)Nc1ccc(OC(F)(F)F)cc1Br	.	.	/	.	.	?	/	/	/	/	/	/	/
O=C(Nc1ccccc1)Nc1snnc1C(=O)Nc1cccc(O)c1	.	16	.	24	12	16	/	.	.	.	.	.	.
Cn1ccnc1SCC(=O)Nc1cccc2ccccc12	.	.	.	.	.	.	/	/	/	/	/	/	/
COc1ccc(C2=CC(=O)C=CC2=O)cc1	.	.	/	.	.	?	/	.	53	.	15	.	32
Cc1ccc(S(=O)(=O)NC(=O)NCc2ccccc2)cc1	.	.	.	.	.	.	/	/	/	/	/	/	/
O=S(=O)(NCC1CCCO1)c1ccc(Cl)nc1 (stereo not given)	/	/	/	/	/	/	/	.	.	.	.	.	.
CC(=O)c1c(C)[nH]c(C(=O)CSc2nnc(-c3ccco3)o2)c1C	.	.	.	.	.	?	/	/	/	/	/	/	/
COc1ccc(-c2cnnn2-c2ccc(NC(=O)c3ccc(S(=O)(=O)N4CCCCC4)cc3)cc2)cc1	.	22	.	25	.	21	/	.	.	.	.	.	.
Cc1cc(=O)[nH]c(N/N=C/c2ccc(OC(=O)c3cccnc3)cc2)n1	.	.	.	.	.	.	/	/	/	/	/	/	/
COC(=O)CNC(=O)COC(=O)c1cc(Cl)cc(Cl)c1N	.	.	.	.	.	.	/	/	/	/	/	/	/
CCOC(=O)c1c(NC(=O)C2CCCO2)sc(C(N)=O)c1C (stereo not given)	.	.	.	.	295[activator]	.	111	.	.	.	.	.	.
CC(C)CC(NC(=O)C(NC(=O)C(Cc1ccc(OCc2ccccc2)cc1)NC(=O)OC(C)(C)C)C(C)C)C(N)=O (stereo not given)	.	.	.	.	182.9[activator]	.	104.1	.	.	.	.	.	.
COc1ccc(-c2cc(C(F)(F)F)nc(SCC(=O)N(C)Cc3cn(C)nc3C)n2)cc1OC	.	.	.	.	0.0	.	78	.	.	.	.	.	.
CNc1nc(-c2c[nH]c3ccccc23)cs1	93	192[activator]	.	.	202[activator]	151[activator]	/	.	.	.	.	.	.
CNC(=S)N1N=C(c2ccc(Br)cc2)CC1c1ccc(N(C)C)cc1 (stereo not given)	.	.	.	.	.	?	/	/	/	/	/	/	/
Cc1ccc2nc(-c3cccnc3)c(NC3CCCCC3)n2c1	.	.	.	.	203.3[activator]	.	114.1	.	.	.	.	.	.
Cc1ccc(S(=O)(=O)NCC(=O)N(CC(=O)NCC2CCCO2)Cc2ccco2)cc1 (stereo not given)	.	.	.	.	.	.	/	/	/	/	/	/	/
Nc1ncnc(Nc2ccccc2Cl)n1	.	.	/	.	.	?	/	/	/	/	/	/	/
COC(=O)c1ccccc1NC(=O)c1cnn2c(C)cc(C)nc12	.	.	.	.	.	.	/	/	/	/	/	/	/
SMILES	Avidin fluor	RGS4-Gao reg	GSH fluor	RGS8-Gao reg	RGS16-Gao HTS	RGS7-Gao	RGS-Gao	Biotin-avidin	RGS8-Gao confirm	RGS7-Gao single	RGS16-Gao single	RGS4-Gao single	RGS19-Gao single
CCCNC(=S)N1CCC(NC(=O)Nc2ccc(C)cc2)CC1	.	.	.	.	.	.	/	/	/	/	/	/	/
O=C(CN(Cc1ccccc1C(F)(F)F)C(=O)CNC(=O)c1ccco1)NC1CCCC1	104	.	.	.	.	170.8[activator]	112.5	.	.	.	.	.	.
CN1CCN(C(c2cccc(C(F)(F)F)c2)c2nnnn2Cc2ccccc2)CC1 (stereo not given)	.	.	.	143.9[activator]	.	.	125.5	.	.	.	.	.	.
O=C(O)CCCN1C(=O)/C(=C/c2ccncc2)SC1=S	.	151[activator]	/	.	.	?	/	.	.	.	.	.	.
c1ccc(CCn2nnnc2C(c2cccnc2)N2CCN(c3ccccc3)CC2)cc1 (stereo not given)	.	.	.	.	.	.	/	/	/	/	/	/	/
Cc1cccc(NC(=O)CCn2ccnc2C)c1	.	22	.	14	13	16	/	.	.	.	.	.	.
CCOC(=O)c1cc2sccc2n1CC(=O)N1CCCC1	48	.	.	.	.	150[activator]	113	.	.	.	.	.	.
CN(CCC#N)C(=O)COC(=O)c1ccc(Cl)c(S(=O)(=O)N(C)c2ccccc2)c1	.	.	.	.	.	.	/	/	/	/	/	/	/
CCOC(=O)c1c(NC(=O)CN2C(=O)NC(C)(c3ccccc3)C2=O)sc(C)c1C (stereo not given)	.	.	.	.	.	.	/	/	/	/	/	/	/
COc1ccc2oc(=O)c(/C(C)=N/NC(=O)c3ccncc3)cc2c1	.	.	.	.	.	.	/	/	/	/	/	/	/
NS(=O)(=O)c1cc(C(=O)OCC(=O)c2ccc3c(c2)OCCO3)ccc1Cl	51	.	.	.	.	179.2[activator]	106.1	.	.	.	.	.	.
CCCCc1c(C)nc2ccc(C(=O)OCC)cc2c1Cl	.	.	.	.	.	.	/	/	/	/	/	/	/
Cc1cc(C)nc(S/C=C/C(=O)c2ccccc2F)n1	.	.	/	.	.	?	/	/	/	/	/	/	/
